Shiga inhibitor: blocks Shiga toxin action in Vero cells; 9.2% of 290,000 active; inhibition, % at 38.7 µM; Vero cells, Shiga toxin protein synthesis inhibition reporter; in the data active = inhibition mostly above about 28%, no sharp cut-off; inactive = mostly below about 43%; also: 0% is about no effect
SARS PLpro yeast: inhibitors of SARS-CoV papain-like protease in yeast; S. cerevisiae expressing SARS-CoV PLpro, growth rescue; Potency, µM (highest dose often 32.9 µM), inactives show at the highest dose activity, positive = growth rescue, actives largely listed as activators; 0.19% of 330,000 active; also: potency is read from the fitted curve at half-maximal effect; 0% is about no effect; nearly all actives have a fitted effect of over 55% in size
CHX counter: counter-screen for Shiga toxin inhibitors: cycloheximide protein synthesis inhibition; cell reporter, cycloheximide protein synthesis inhibition counterscreen; AID 2314; max response, %; 12% of 300,000 active; in the data active = max response mostly above about 13%, no sharp cut-off; inactive = mostly below about 14%; also: read at 38.3 µM for the half of the compounds with a filed dose; 0% is about no effect
NS1 inh: blocks influenza NS1 protein function; Potency, µM (titrated, usually from 46.1 µM), for inactives: at the highest dose activity, positive = more growth; 0.4% of 270,000 active; AID 2326; also: potency is read from the fitted curve at half-maximal effect; actives are rising curves; nearly all actives have a fitted effect of over 50% in size
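Compounds were scored for reversing the slow growth caused by influenza A NS1 in S. cerevisiae, measured by optical density at 600 nm. Assay medium contained 2% galactose at pH 6.0; NS1-free yeast of the same strain were the positive control.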
* marks the source's active call; other numbers are inactive results; ? = inconclusive; · = no result shown; + = active, no number. A selection: hits, their analogues and other compounds. The true share with any hit is near 12%. Unless noted, calls follow the shape of the full dose curve.

SMILES	Shiga inhibitor	SARS PLpro yeast	CHX counter	NS1 inh
CN1CC(=O)N(CC(=O)Nc2ccc(OCc3ccccc3)cc2)C1=O	·	-1%	·	·
O=C(N/N=C/c1c(-c2ccccc2)[nH]c2ccccc12)c1cccnc1	65*	-2%	27*	-8%
O=C(COC(=O)CC12CC3CC(CC(C3)C1)C2)Nc1cccnc1Cl	11	1%	25*	-6%
CC1CCN(Cc2cc(=O)oc3ccc4ccccc4c23)CC1	-2	-2%	1	-9%
Cc1nc(Nc2ccccc2)c2oc3ccc(Cl)cc3c2n1	43*	-1%	18*	-1%
COc1ccc(/C(N)=N/OC(=O)Cc2cccs2)cc1	113*	-2%	44*	-4%
COC(=O)C(C)Oc1ccc(-c2nccc(-c3ccc(F)cc3)n2)cc1 (stereo not given)	26	-7%	-2	7%
CCCCn1c(N)c(N(CCOC)C(=O)COC(=O)Cc2cccc(OC)c2)c(=O)[nH]c1=O	·	1%	·	·
CCOc1ccc(Nc2ncnc3c2cnn3C)cc1	20	-3%	16*	-22%
O=C(CCN1C(=O)c2ccccc2C1=O)Nc1ccc2c(c1)OCCO2	+	0%	18*	14%
O=C(NCCc1ccccc1)C1CCN(S(=O)(=O)N2CCCC2)CC1	6	4%	5	7%
COC(=O)CCc1sc(Nc2ccccc2)nc1-c1ccc(OC)cc1	91*	-6%	23*	-17%
COc1cc(/C=N/Nc2nc(=O)[nH]nc2C)ccc1O	70*	-1%	37*	6%
Cc1cc(-c2nnc(SCc3cccnc3)o2)no1	20	-3%	22	-9%
O=[N+]([O-])c1cc(O)c2ncccc2c1	30	-18%	22*	·
CCc1c(O)nc(SCC(=O)N2CCc3cc(OC)c(OC)cc3[C@@H]2C)[nH]c1=O	-5	-7%	-2	-1%
CN(C)c1ccc(/C=C/c2ccc3ccccc3[n+]2C)cc1	23	-89%	19*	-36%
CSc1ccccc1C(=O)C1CCCN(C(=O)c2ccc(N3CCOCC3)cc2)C1 (stereo not given)	34*	1%	17*	0%
COc1ccc(NC(=O)Oc2cc(C)ccc2C(C)C)cc1	13	-3%	6	-3%
C=CCSc1nnc2c(n1)OC=Nc1ccccc1-2	22	-6%	12	-75%
CCOc1ccc2nc(NC(=O)Nc3cccs3)sc2c1	72*	-7%	63*	-47%
Brc1ccc(-c2nc(-c3ccncc3)no2)o1	64*	0%	24*	6%
COc1ccc(NC(=S)Nc2ccccc2)cc1	2	5%	7	-8%
O=C(O)CC1Sc2ccccc2NC1=O (stereo not given)	-4	11%	-9	-1%
O=C(COC(=O)c1cncc(Br)c1)Nc1ccc(F)c(F)c1F	·	-3%	·	·
SMILES	Shiga inhibitor	SARS PLpro yeast	CHX counter	NS1 inh
CC(C)CCSc1nc2[nH]ncc2c(=O)[nH]1	7	3%	-11	·
CCOCCn1c(COc2ccccc2)nc2ccccc21	53	-6%	12	-49%
O=C(Nc1ccc2[nH]ncc2c1)c1ccccc1	25	-6%	22*	3%
COc1ccc(-c2noc(CCC(=O)Nc3ccc4c(c3)OCCO4)n2)cc1	43*	15%	23*	-21%
Cn1c(-c2ccccc2)c(/C=N/NC(=O)c2cccnc2)c2ccccc21	68*	-4%	21*	·
N#Cc1nc(Cc2ccccc2)oc1N1CCCC1	35*	1%	26*	-6%
CC(=O)Nc1cccc(NC(=O)c2ccc(C(=O)Nc3cccc(NC(C)=O)c3)nc2)c1	2	0%	10	9%
Cc1ccc(C(=O)Oc2ccc(/C=C3\C(=N)N4N=C(N5CCOCC5)SC4=NC3=O)cc2)cc1	59*	0%	26*	5%
CCCc1cc(C(=O)Nc2cc(Cl)ccc2O)no1	92*	-34%	31*	-41%
CCOC(=O)Nc1nnc(Cc2ccc(Cl)c(Cl)c2)s1	-3	-1%	1	2%

Assay outcomes from PubChem BioAssay.
